In PubChem BioAssay (NCI):
Where “and” joins values, the source holds several entries; their conditions need not be identical. Equal entries are not always repeated. The panel holds about 79,000 compounds, 15% with a hit somewhere; the sample as a whole holds those more often. Rule as the data show it: active = growth inhibition above about 70%; inactive = the rest.

Columns and labels:
[1] = NCI Yeast Anticancer Drug Screen. Data for the rad50 strain (AID 155);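 also: 0% = growth of vehicle-only cultures of the same strain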; conditions: S. cerevisiae rad50 strain growth inhibition, active compounds read high; at 50.0 µM unless noted
Summary of the method: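 A DNA repair-deficient yeast mutant serves as the test organism; compound-induced growth inhibition is calculated against vehicle-treated cells.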

[2] = NCI Yeast Anticancer Drug Screen. Data for the mec2-1 strain (AID 157); conditions: S. cerevisiae mec2-1 strain, active compounds read high; at 50.0 µM unless noted
Summary of the method: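 Readout is yeast growth inhibition, normalised to vehicle-treated controls, in the mec2-1 strain exposed to compound.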

[3] = NCI Yeast Anticancer Drug Screen. Data for the sgs1 mgt1 strain (AID 161);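 also: 0% = growth of cultures given vehicle only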; conditions: S. cerevisiae sgs1 mgt1 strain, active compounds read high; at 50.0 µM unless noted
Summary of the method: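 Yeast cells carrying a defined DNA-repair defect were exposed to test compounds. Growth inhibition was measured relative to vehicle-treated controls.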

[4] = NCI Yeast Anticancer Drug Screen. Data for the cln2 rad14 strain (AID 165);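 also: 0% = growth equal to vehicle treated cultures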; conditions: S. cerevisiae cln2 rad14 strain, active compounds read high; at 50.0 µM unless noted
Summary of the method: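 Relative to vehicle controls, growth inhibition of compound-treated cln2 rad14 yeast was recorded.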

[5] = NCI Yeast Anticancer Drug Screen. Data for the bub3 strain (AID 167); conditions: S. cerevisiae bub3 mutant strain, active compounds read high; at 50.0 µM unless noted
Summary of the method: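 Inhibition values come from growth of compound-treated mutant yeast normalised to vehicle-treated controls.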

[6] = NCI Yeast Anticancer Drug Screen. Data for the mlh1 rad18 strain (AID 175); conditions: S. cerevisiae mlh1 rad18 strain growth inhibition, active compounds read high; at 50.0 µM unless noted
Summary of the method: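 Test agents were incubated with a yeast strain of defined genotype (DNA damage repair defect). Inhibition of growth was derived by comparison with vehicle-exposed cultures.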

Measured: growth inhibition

CCCCCCC1OCC(CC)([N+](=O)[O-])CO1 (configuration not stated)
inactive: [1] -13.8% | [2] -9.6% | [3] 1.15% | [4] -39.8% | [5] -23.6% | [6] -12.9%

ClCCOCCOc1ccc(C2CCCCC2)cc1
inactive: [1] 12.9% and -1.65% | [2] 11.9% and -0.75% | [3] 56% and -3.65% | [4] 24.1% and -10.8% | [5] 28.2% and 31.4% | [6] 13.8% and 9.05%

CCN(CCNS(C)(=O)=O)c1ccc(N)c(C)c1
inactive: [1] -15.3% and -11.2% | [2] -17.2% and -6.1% | [3] -23.1% and -14.5% | [4] 1.5% and -19.1% | [5] -17.9% and 1.95% | [6] -4.05% and 6.35%

CC(=O)N(C(C)=O)c1c(N)n(C)c(=O)[nH]c1=O
inactive: [1] 12.7% | [2] -4.85% | [3] 6.6% | [4] 14.3% | [5] 2.75% | [6] 8.5%

CCCSc1nn2cc(NC(=O)OC)nc2s1
inactive: [1] -13.5% | [2] -8.7% | [3] -3.75% | [4] -24.5% | [5] 7.05% | [6] -6.5%

O=C(O)CCN(CCCCN(CCC(=O)O)CCC(=O)O)CCC(=O)O
inactive: [1] 4.7% | [2] 7.05% | [3] -10.7% | [4] 1.4% | [5] 1.25% | [6] -4.15%

CCOC(=O)c1ccc(O)c(NC(C)=O)c1
inactive: [1] -11.7% | [2] 18.1% | [3] 0.15% | [4] -42.5% | [5] 10% | [6] -7.15%

C=C(c1c(C)cccc1OC(C)=O)c1c(C)cccc1OC(C)=O
inactive: [1] -8.8% | [2] -10.6% | [3] -0.6% | [4] -9.1% | [5] 17.3% | [6] -6.55%

CCC(CC)NC(CC)COC(=O)c1ccc(N)cc1 (configuration not stated)
inactive: [1] 8.4% | [2] -4.3% | [3] -0.05% | [4] -0.5% | [5] 5.8% | [6] -4.9%

COc1ccc2c(c1[N+](=O)[O-])CC[C@@H]1[C@@H]2CC[C@]2(C)C(=O)CC[C@@H]12
inactive: [1] 20.9% | [2] 21.1% | [3] 0% | [4] 37% | [5] 12.1% | [6] -30.9%

CNC(=O)NCCCCC(NC(=O)OCc1ccccc1)C(=O)OCc1ccccc1 (configuration not stated)
inactive: [1] 3.15% | [2] -14% | [3] -37.2% | [4] -3.5% | [5] 1.15% | [6] -24.1%

O=C(CCl)Nc1cc2ccccc2oc1=O
inactive: [1] 21% | [2] 42.4% | [3] 20.6% | [4] 41% | [5] 5.45% | [6] -1.85%

CC(=O)Oc1cc(OC(C)=O)c2c(OC(C)=O)c3c(OC(C)=O)cc(C)cc3cc2c1
inactive: [1] 40.5% | [2] 19.8% | [3] 39.5% | [4] 31.6% | [5] 9.3% | [6] 20.1%

Cn1c(=S)[nH]c2c(Cl)cc(Cl)cc2c1=O
inactive: [1] -40.4% | [2] -30.6% | [3] -7.1% | [4] -13.9% | [5] -27.7% | [6] -51.9%

COc1c(O)cc2c(c1O)C1OC(CO)C(O)C(O)C1OC2=O (configuration not stated)
inactive: [1] -4.3% | [2] -15.4% | [3] -3.85% | [4] 19.1% | [5] -20.8% | [6] 0.5%

CSc1ccc(C(C)=O)cc1
inactive: [1] 13.6% | [2] 5.9% | [3] 5.95% | [4] 4.6% | [5] 1.55% | [6] 3%

COc1ccc(NC(=O)C(C)Oc2ccc(OCC3CCCCC3)cc2)cc1 (configuration not stated)
inactive: [1] -22.9% | [2] -40.5% | [3] -42% | [4] -26.1% | [5] -56.9% | [6] -29.6%

COc1cc(O)c(C(=O)/C=C/c2ccccc2)c(OC)c1
inactive: [1] 1.05% | [2] -12.1% | [3] 27.1% | [4] 15.6% | [5] 15.1% | [6] -21.4%

O=c1[nH]c(=O)c2[nH]c(Br)nc2[nH]1
inactive: [1] 2.35% | [2] -4.3% | [3] -12.7% | [4] 0.2% | [5] -8.45% | [6] 3.85%

COC(=O)C1C(O)C(C)C(O)C(C)(O)/C=C/C=C(C)C(=O)Nc2c(C)c(OC(C)=O)c3c(c2O)C(=O)C(C)=C2OCOC(=C23)C(C)=CC(C)(O)C(O)C(C)C1OC(C)=O (configuration not stated)
inactive: [1] 4.6% | [2] -19.9% | [3] 5.5% | [4] 4.05% | [5] 3.05% | [6] 18.8%

CC(=O)OC1CCC2(C)C(CCC3C2C(=O)C(OC(C)=O)C2(C)C3CC3OC4(CCC(C)CO4)C(C)C32)C1 (configuration not stated)
inactive: [1] -10.5% | [2] -19.9% | [3] -11.2% | [4] 3.6% | [5] -23.9% | [6] -6.9%

Cn1c(=O)[nH]c(=O)c2nc(-c3ccccc3)cnc21
inactive: [1] -11.9% | [2] 12.3% | [3] 2.55% | [4] -13.6% | [5] -2.7% | [6] -0.65%
